Values joined by “and” are separate entries in the source; they are usually repeats but may differ in a detail not shown here. Identical values can stand only once. Among all 5,500 compounds or so, about 2,000 (36%) were called active. Not shown: some 18% with an inconclusive outcome. Cut-off read from the data, not from the text of the source: active = normalized growth mostly below about 0.91 (no sharp cut-off); inconclusive = no clear call, values can overlap the other calls; inactive = mostly above about 0.92. Some of the results follow.
Test: chemical genetic growth profiling, strain panel (AID 1159580);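 note: tested at 20 µM; growth read once vehicle control cultures reached saturation at 30 °C; 1 = growth at the plate median or of vehicle wells; lower values mean less growth of the strain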
Details: S. cerevisiae deletion strains, growth OD

Measured: normalized growth

CCCCCC(O)C1C(=O)OC(C)C(O)/C=C/C=C/C=C/C=C/C=C(\C)C(O)CC(O)CC(O)CC(O)CC(O)CC(O)CC1O (configuration not stated)
inactive: locus YAL013W, strain DEP1, active compounds read low 1.01 | locus YAL021C, strain ccr4, active compounds read low 1.01 | locus YAL026C, strain drs2, active compounds read low 0.994 | locus YAL030W, strain snc1, active compounds read low 0.985 | locus YBL061C, strain skt5, active compounds read low 0.982 | locus YBR009C, strain hhf1, active compounds read low 0.996 | locus YBR021W, strain FUR4, active compounds read low 1.02 | locus YBR023C, strain chs3, active compounds read low 0.989 | locus YBR171W, strain sec66, active compounds read low 0.982 | locus YBR229C, strain ROT2, active compounds read low 1.01 | locus YBR231C, strain swc5, active compounds read low 0.992 | locus YBR279W, strain paf1, active compounds read low 0.993 | locus YCL011C, strain gbp2, active compounds read low 1 | locus YCL016C, strain dcc1, active compounds read low 0.986 | locus YCL029C, strain bik1, active compounds read low 1.03 | locus YCL061C, strain MRC1, active compounds read low 0.992 | locus YCL069W, strain vba3, active compounds read low 0.993 | locus YCR088W, strain abp1, active compounds read low 0.993 | locus YDL005C, strain med2, active compounds read low 0.995 | locus YDL035C, strain GPR1, active compounds read low 1.02 | locus YDL040C, strain nat1, active compounds read low 0.99 | locus YDL074C, strain BRE1, active compounds read low 1.01 | locus YDL101C, strain DUN1, active compounds read low 1.01 | locus YDL134C, strain PPH21, active compounds read low 1.01 | locus YDL185W, strain tfp1, active compounds read low 1.03 | locus YDL192W, strain arf1, active compounds read low 1.04 | locus YDR001C, strain nth1, active compounds read low 0.983 | locus YDR069C, strain doa4, active compounds read low 0.996 | locus YDR101C, strain arx1, active compounds read low 1.02 | locus YDR137W, strain rgp1, active compounds read low 1.01 | locus YDR150W, strain NUM1, active compounds read low 1.02 | locus YDR159W, strain sac3, active compounds read low 0.96 | locus YDR162C, strain NBP2, active compounds read low 1.02 | locus YDR195W, strain ref2 0.96 | locus YDR297W, strain sur2, active compounds read low 1.01 | locus YDR318W, strain mcm21, active compounds read low 1.03 | locus YDR334W, strain swr1, active compounds read low 0.986 | locus YDR335W, strain msn5, active compounds read low 0.985 | locus YDR388W, active compounds read low 1.03 | locus YDR392W, strain spt3, active compounds read low 0.937 | locus YDR502C, strain sam2, active compounds read low 1.01 | locus YEL003W, strain gim4, active compounds read low 0.993 | locus YEL037C, strain rad23, active compounds read low 1.02 | locus YEL061C, strain CIN8 (second series), active compounds read low 0.98 | locus YEL061C, strain CIN8, active compounds read low 1 | locus YER015W, strain faa2, active compounds read low 0.991 | locus YER016W, strain bim1, active compounds read low 0.986 | locus YER110C, active compounds read low 1.02 | locus YER111C, strain swi4, active compounds read low 0.996 | locus YER155C, strain BEM2 (second series), active compounds read low 0.976 | locus YER155C, strain BEM2, active compounds read low 1.02 | locus YER167W, strain BCK2, active compounds read low 1.04 | locus YFR010W, strain ubp6, active compounds read low 0.984 | locus YGL078C, strain dbp3, active compounds read low 1.01 | locus YGL086W, strain mad1, active compounds read low 1.03 | locus YGL167C, strain pmr1, active compounds read low 0.984 | locus YGL173C, strain kem1, active compounds read low 0.993 | locus YGL227W, strain vid30, active compounds read low 0.989 | locus YGL240W, strain doc1, active compounds read low 0.981 | locus YGL248W, strain PDE1, active compounds read low 1.01 | locus YGL253W, strain hxk2, active compounds read low 1 | locus YGR078C, strain PAC10, active compounds read low 1 | locus YGR135W, strain pre9, active compounds read low 1.02 | locus YGR229C, strain SMI1, active compounds read low 1.02 | locus YGR252W, strain gcn5, active compounds read low 1.04 | locus YHR013C, strain ard1, active compounds read low 0.966 | locus YHR027C, strain rpn1, active compounds read low 0.994 | locus YHR030C, strain SLT2, active compounds read low 1.01 and 0.963 | locus YHR079C, strain IRE1 (second series), active compounds read low 1.02 | locus YHR079C, strain IRE1, active compounds read low 0.959 | locus YHR094C, strain hxt1, active compounds read low 1.02 | locus YHR129C, strain ARP1, active compounds read low 1 | locus YHR142W, strain chs7, active compounds read low 1.01 | locus YHR200W, strain rpn10, active compounds read low 1.02 | locus YIL066C, strain RNR3, active compounds read low 1.01 | locus YIL073C, strain SPO22, active compounds read low 1.12 | locus YIL125W, strain kgd1, active compounds read low 1.03 | locus YIR030C, strain dcg1, active compounds read low 1.02 | locus YJL092W, strain hpr5, active compounds read low 0.985 | locus YJL095W, strain BCK1 (second series), active compounds read low 0.988 | locus YJL095W, strain BCK1, active compounds read low 1.01 and 0.975 | locus YJL115W, strain asf1, active compounds read low 0.991 | locus YJL129C, strain trk1, active compounds read low 0.976 | locus YJL134W, strain LCB3, active compounds read low 1.01 | locus YJL154C, strain vps35, active compounds read low 0.985 | locus YJL164C, strain tpk1, active compounds read low 1 | locus YJL166W, strain qcr8, active compounds read low 0.997 | locus YJL168C, strain set2, active compounds read low 1.02 | locus YJL187C, strain SWE1 (second series), active compounds read low 1 | locus YJL187C, strain SWE1, active compounds read low 0.995 | locus YJR043C, strain POL32, active compounds read low 1.03 | locus YJR066W, strain TOR1, active compounds read low 0.939

From PubChem BioAssay AID1159580 (chemical genetic matrix, 2015)
